TDP1 cell CPT – DT40-hTDP1 cell growth loss with CPT | chicken DT40 Tdp1-/-;hTDP1 cells + 20 nM CPT, ATP luminescence, 48 h | AID 686979 | Potency, µM (highest dose often 46.2 µM), most hits filed as inhibitors | 420,000 tested, 12% active; note: nearly all actives have a fitted effect of over 55% in size
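Chicken DT40 Tdp1-/- cells complemented with human TDP1, 400 cells/well, exposed to compounds plus 20 nM camptothecin for at least 48 h at 37 C; viability read as ATP content by CellTiter-Glo luminescence.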
HepG2 viability – HepG2 cytotoxicity, counter-screen for TGF-b inhibitors. Potency, µM (top dose mostly 46.1 µM), hits mostly cytotoxic. HepG2 CAGA-GFP viability, ATP luminescence, 18 h. AID 588856. 410,000 tested, 0.76% active
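CellTiter-Glo luminescence gave cytotoxicity after 18 hours at 37 degrees C. The cells were HepG2 CAGA-GFP in 1% FBS DMEM, stimulated with 500 pg/mL TGF-beta after compound addition. %Activity was normalised to no-cell wells (complete cell-killing) and DMSO (no toxicity), and curves were fitted and classified.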
DT40 TDP1 no CPT – qHTS for Inhibitors of human tyrosyl-DNA phosphodiesterase 1 (TDP1): qHTS in cells in absence of CPT | DT40 Tdp1-/- hTDP1 cells, no CPT, ATP luminescence, 48 h | 420,000 tested, 15% active | AID 686978, 2013 | Potency, µM (titrated, usually from 46.2 µM), actives largely listed as inhibitors; note: nearly all actives have a fitted effect of over 55% in size
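Chicken DT40 Tdp1-/- cells complemented with human TDP1, screened without camptothecin (DMSO vehicle only), 400 cells/well. Compounds pin-transferred, cells incubated at 37 °C for at least 48 hr. Growth read as ATP-dependent luminescence (CellTiter-Glo, 30 min at RT).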
HT1080NT lethal – kills 2HG-producing HT-1080-NT fibrosarcoma cells. HT-1080-NT fibrosarcoma viability, CellTiter-Glo ATP luminescence, 48 h. 360,000 tested, 1.6% active. Potency, µM (top dose mostly 46.1 µM), most hits filed as cytotoxic;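 note: NT is the 2HG producing partner of a matched IDH1 knockdown line; nearly all actives have a fitted effect of over 55% in size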
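HT-1080-NT; 750 cells/well; 5% FBS RPMI; 48 h compound, 37 degrees C; CellTiter-Glo luminescence; curve fitting and curve-class assignment.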
TGFb inhibitor – inhibitors of TGF-b signaling. HepG2 CAGA-GFP TGF-b/SMAD3 reporter, GFP fluorescence, 18 h; TGF-beta stimulated, 500 pg/mL final. Potency, µM (titrated, usually from 46.1 µM), hits mostly inhibitors. 410,000 tested, 1.2% active; note: nearly all actives have a fitted effect of over 65% in size
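GFP signal (ex488/em500-530) from TGF-beta-stimulated HEPG2 CAGA-GFP cells, 500 pg/mL final, 18 h at 37 degrees C in DMEM plus 1% FBS, normalized to unstimulated and DMSO-stimulated controls.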
HT1080 IDH1KD tx – kills HT-1080 cells with IDH1 knockdown | HT-1080 IDH1 knockdown viability, ATP luminescence, 48 h | Potency, µM (doses to about 46.1 µM), most hits filed as cytotoxic | 360,000 tested, 2% active | AID 686971
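IDH1KD HT-1080 cells, 750/well, RPMI + 5% FBS; compound pinned after 2 h settling; 48 h, 37 °C; CellTiter-Glo luminescence; % activity normalised to DMSO and no-cell wells; curves fitted, classed by r2 and efficacy.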
Hits are given with their value; n = inactive; u = inconclusive; x = not tested or not shown; [ ] = remark or other dose. Rows were chosen to be rich in hits. Some 17% of all compounds tested hit in one or more screens of this group. Calls come from the whole dose curve; as a rule, active = well fitted curve in the direction sought with a large enough effect; inconclusive = small, poorly fitted or top-dose-only effect, or another doubt; inactive = no such curve, though single readings can be large; an effect the other way counts as inactive or inconclusive.

SMILES	TDP1 cell CPT	HepG2 viability	DT40 TDP1 no CPT	HT1080NT lethal	TGFb inhibitor	HT1080 IDH1KD tx
Cc1nnsc1S(=O)c1ccc(Cl)cc1 (centres undefined)	u	n	u	n	n	n
CCCC#CCN1CCN(C23CC4CC(CC(C4)C2)C3)CC1	n	n	n	n	n	n
O=C(Nc1ccc(OC(F)(F)F)cc1)Nc1cccc([N+](=O)[O-])c1	2.9µM	7.9µM	4.1µM	u	u	u
CC1=CC2C(C(O)CC3(C)C2CC(C)C32OCOC23COCO3)C2(C)C/C(=C\O)C(=O)C=C12 (centres undefined)	1.6µM	11µM	2.6µM	18µM	5.6µM	7.3µM
COc1ccc(CC(=O)NCc2csc(-c3cccs3)n2)cc1OC	n	n	u	n	n	n
O=C(NCc1cccnc1)[C@@H]1CC=C[C@@H]2CCN(Cc3ccc(Cl)c(Cl)c3)C(=O)[C@@H]21	u	n	u	n	11.2µM	n
CCc1nn2c(=O)cc(COC(=O)c3cccs3)nc2s1	n	n	n	x	n	x
CCOC(=O)CSc1nc2c(sc(=S)n2-c2ccccc2OC)c(=O)n1-c1ccccc1OC	n	n	u	n	n	n
CCn1nc2cc(C(=O)NCCc3cccs3)ccc2c1OC	n	n	n	n	n	n
CC1(CCc2ccccc2)NC(=O)N(CC(=O)Nc2ccc(S(N)(=O)=O)cc2)C1=O (centres undefined)	n	n	n	n	u	n
Cc1ccc(OCCSc2nc3ncnc(N)c3[nH]2)cc1	8.2µM	n	u	n	n	n
CC(=O)NC(c1ccc([N+](=O)[O-])cc1)c1c(O)ccc2ccccc12 (centres undefined)	n	n	u	n	n	u
COc1ccc(NS(=O)(=O)c2ccc(Cl)c(NC(=O)c3ccccc3F)c2)cc1	u	n	u	n	u	n
COCCNC(=S)NC1CC2CCCC(C1)N2Cc1cccs1 (centres undefined)	n	n	n	n	n	n
O=[N+]([O-])c1ccc2c(c1)C=CC2	u	n	u	x	n	x
O=C(c1cc(Cl)cc(Cl)c1)N1CCC2CC1c1cc(N3CCCCC3)ccc12 (centres undefined)	u	n	21µM	n	n	n
Cc1ccc(NC(=O)CN(C)CCOc2ccccc2)c([N+](=O)[O-])c1	u	n	n	n	n	n
CCOc1ccc(C(=O)CCC(=O)N2CCN(c3ccccc3O)CC2)cc1	u	2.51µM	u	n	n	n
COc1ccc(CN2CCN(C(=O)c3ccc(S(=O)(=O)N4CCCCCC4)cc3)CC2)cc1	u	n	15µM	16µM	n	n
Cc1ccc(CCN2CC(C(=O)NC3CCC(C)CC3)CC2=O)cc1 (centres undefined)	n	n	u	n	n	n
COc1ccc(Nc2cc(C)nc3c(C)cccc23)cc1OC	n	n	n	n	n	u
CC(=O)Oc1ccc(C2(c3ccc(OC(C)=O)cc3)Oc3ccccc3NC2=O)cc1	u	x	18.8µM	x	x	x
COc1ccc(Cc2nnc(N/N=C/c3ccc(Br)cc3)[nH]c2=O)cc1OC	n	n	n	u	n	n
COc1cc(C(=O)Oc2ccccc2/C=N/NC(=O)c2ccc(Cl)cc2Cl)cc(OC)c1OC	0.651µM	n	0.92µM	u	u	u
COc1ccc(OCc2ccc(-c3nc(C#N)c(N4CCN(c5cccc(Cl)c5)CC4)o3)o2)cc1	n	n	n	x	n	x
SMILES	TDP1 cell CPT	HepG2 viability	DT40 TDP1 no CPT	HT1080NT lethal	TGFb inhibitor	HT1080 IDH1KD tx
COc1ccc(-n2c(N)c(Br)c(=O)[nH]c2=O)cc1	n	n	n	n	n	n
COC(=O)c1ccc(NC(=O)c2ccc(NS(=O)(=O)c3cccc4cccnc34)cc2)cc1	n	n	n	n	n	n
CC(C)(C)[C@@H]1CCC(=O)N(CC[C@H](N=[N+]=[N-])c2ccccc2)CC1	u	n	18µM	n	u	n
COc1cc2c(cc1OC)C(c1c(-c3c(Cl)cccc3Cl)noc1C)=NCC2	23µM	n	10µM	n	n	u
CCCC(=O)Nc1nc(-c2ccc(Cl)s2)cs1	16µM	n	5.8µM	n	n	n
C/C=C(\C)C(=O)NCCN1C2=NC[C@@H](C)N2C[C@H]1Cc1ccc(O)cc1	n	n	n	n	n	n
O=C1C=C(c2ccc(CO)cc2)C[C@@H](c2ccc3c(c2)OCO3)C1	u	n	u	n	n	n
COc1cc(C(=O)NC2CCN(C)CC2)ccc1Nc1ncc2c(n1)N(CCc1ccccc1)CCC(=O)N2C	23µM	n	15µM	u	u	u
COc1ccc(N2CCN(C(=O)c3cc([N+](=O)[O-])ccc3N3CCN(CCO)CC3)CC2)cc1	n	n	n	n	n	n
CC1(C(=O)NS(=O)(=O)c2ccc(C#N)cc2)CCN1C(=O)C1(c2ccccc2)CCCC1 (centres undefined)	11.6µM	n	13µM	n	n	u
CCNC(=O)c1c(NC(=O)c2nc(SC)ncc2Cl)sc2c1CCCC2	n	n	u	x	n	x
Cc1cccc(NC(=O)c2cc(S(=O)(=O)N(C)c3ccc(F)cc3)ccc2Cl)n1	u	n	8.2µM	n	n	n
COc1ccc(Cl)cc1NC(=O)c1c(NCc2ccc(C)o2)sc2c1CCCC2	u	n	21µM	x	u	x
CCc1ccc2ncc3c(-c4ccc(F)cc4)nn(CC(=O)NC4CCCCC4)c3c2c1	n	n	n	x	n	x
CCCn1c(CN2CCN(C(=O)OCC)CC2)nc2cc(NC(=O)CC)ccc21	3.3µM	n	4.6µM	7.3µM	u	5.8µM
O=C(CN(c1ccc(Cl)c(Cl)c1)S(=O)(=O)c1ccccc1)N1CCc2ccccc2C1	u	n	29.1µM	n	n	n
Nc1nc(Nc2ccccc2)nc(NCc2ccccc2)c1[N+](=O)[O-]	u	n	u	u	n	16µM
O=C(Nc1ccc(Cc2ccncc2)cc1)c1ccc(S(=O)(=O)N2CCOCC2)cc1	u	n	18µM	n	n	u
COc1cccc(Nc2cc(C)nc3ccccc23)c1	u	n	21µM	n	u	n
Cc1cccc(-c2cc3nc4c(c(NCc5ccco5)n3n2)CCCC4)c1	u	n	u	u	u	u
CC1CN(CCC(=O)N2CCCC(C(=O)c3nccn3C)C2)Cc2cc(Cl)ccc2O1 (centres undefined)	n[9.04 µM]	x	n	x	x	x

Source: PubChem
